ChEMBL document CHEMBL1961873, “Compounds: GSK PKIS; Assays: Nanosyn kinase panel” (2012)
Values joined by “and” are separate entries in the source; they are usually repeats but may differ in a detail not shown here. Identical values can stand only once.

Legend:
[1] = biological target: CDK3/Cyclin E (Homo sapiens) (UniProt P24864+Q00526); conditions: at 1 µM;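 further: each figure is a mean percent inhibition of the CDK3/cyclin E complex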
[2] = biological target: Cyclin-dependent kinase 4 (Homo sapiens) (UniProt P11802); conditions: at 0.1 µM
[3] = biological target: Cyclin-dependent kinase 4 (Homo sapiens) (UniProt P11802); conditions: at 1 µM
[4] = biological target: Cyclin-dependent kinase 5 (Homo sapiens) (UniProt Q00535); conditions: at 0.1 µM
[5] = biological target: Cyclin-dependent kinase 5 (Homo sapiens) (UniProt Q00535); conditions: at 1 µM
[6] = biological target: Cyclin-dependent kinase 6 (Homo sapiens) (UniProt Q00534); conditions: at 0.1 µM
[7] = biological target: Cyclin-dependent kinase 6 (Homo sapiens) (UniProt Q00534); conditions: at 1 µM
[8] = biological target: Dual specificity protein kinase CLK2 (Homo sapiens) (UniProt P49760); conditions: at 0.1 µM
[9] = biological target: Dual specificity protein kinase CLK2 (Homo sapiens) (UniProt P49760); conditions: at 1 µM
[10] = biological target: Dual specificity protein kinase CLK3 (Homo sapiens) (UniProt P49761); conditions: at 0.1 µM
[11] = biological target: Dual specificity protein kinase CLK3 (Homo sapiens) (UniProt P49761); conditions: at 1 µM
[12] = biological target: Dual specificity tyrosine-phosphorylation-regulated kinase 1A (Homo sapiens) (UniProt Q13627); conditions: at 0.1 µM
[13] = biological target: Dual specificity tyrosine-phosphorylation-regulated kinase 1A (Homo sapiens) (UniProt Q13627); conditions: at 1 µM
[14] = biological target: Dual specificity tyrosine-phosphorylation-regulated kinase 1B (Homo sapiens) (UniProt Q9Y463); conditions: at 0.1 µM
[15] = biological target: Dual specificity tyrosine-phosphorylation-regulated kinase 1B (Homo sapiens) (UniProt Q9Y463); conditions: at 1 µM
[16] = biological target: T1, Dual specificity tyrosine-phosphorylation-regulated kinase 2 (Homo sapiens) (UniProt Q92630); conditions: at 0.1 µM
T1 sequence (whole entry): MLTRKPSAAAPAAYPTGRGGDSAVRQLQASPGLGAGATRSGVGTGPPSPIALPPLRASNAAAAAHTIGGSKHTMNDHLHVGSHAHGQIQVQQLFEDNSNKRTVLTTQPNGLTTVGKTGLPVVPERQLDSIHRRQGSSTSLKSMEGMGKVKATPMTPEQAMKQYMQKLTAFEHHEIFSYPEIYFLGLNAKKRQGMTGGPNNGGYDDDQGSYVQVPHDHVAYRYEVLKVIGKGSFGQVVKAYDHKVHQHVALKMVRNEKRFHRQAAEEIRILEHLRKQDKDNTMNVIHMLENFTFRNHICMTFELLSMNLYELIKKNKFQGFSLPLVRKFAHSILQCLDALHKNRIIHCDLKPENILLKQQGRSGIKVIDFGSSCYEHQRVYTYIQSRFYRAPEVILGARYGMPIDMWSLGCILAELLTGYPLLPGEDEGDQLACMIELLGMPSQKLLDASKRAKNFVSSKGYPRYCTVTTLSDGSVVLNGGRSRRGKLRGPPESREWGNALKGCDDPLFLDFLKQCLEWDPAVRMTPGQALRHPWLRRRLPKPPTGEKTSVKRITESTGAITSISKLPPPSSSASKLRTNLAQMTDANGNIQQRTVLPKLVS

[17] = biological target: T1, Dual specificity tyrosine-phosphorylation-regulated kinase 2 (Homo sapiens); conditions: at 1 µM
[18] = biological target: Glycogen synthase kinase-3 alpha (Homo sapiens) (UniProt P49840); conditions: at 0.1 µM
[19] = biological target: Glycogen synthase kinase-3 alpha (Homo sapiens) (UniProt P49840); conditions: at 1 µM
[20] = biological target: Glycogen synthase kinase-3 beta (Homo sapiens) (UniProt P49841); conditions: at 0.1 µM;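 further: values are mean percent inhibition of GSK3B activity, from the GSK Published Kinase Inhibitor Set (PKIS) screening dataset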
Chain of Glycogen synthase kinase-3 beta (Homo sapiens) (P49841 whole entry, looked up): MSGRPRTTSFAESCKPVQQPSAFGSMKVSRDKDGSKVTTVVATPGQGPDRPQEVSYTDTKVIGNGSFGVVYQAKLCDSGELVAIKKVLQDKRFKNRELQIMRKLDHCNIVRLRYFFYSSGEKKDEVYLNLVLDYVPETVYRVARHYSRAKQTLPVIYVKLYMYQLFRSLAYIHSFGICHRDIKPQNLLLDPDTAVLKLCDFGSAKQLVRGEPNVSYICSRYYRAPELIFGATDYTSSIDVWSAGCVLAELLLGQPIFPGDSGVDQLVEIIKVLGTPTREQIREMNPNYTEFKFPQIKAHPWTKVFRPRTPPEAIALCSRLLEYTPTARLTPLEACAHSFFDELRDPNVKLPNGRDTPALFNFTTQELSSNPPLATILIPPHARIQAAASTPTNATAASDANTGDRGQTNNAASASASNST

Chain of Dual specificity protein kinase CLK3 (Homo sapiens) (P49761 whole entry, looked up): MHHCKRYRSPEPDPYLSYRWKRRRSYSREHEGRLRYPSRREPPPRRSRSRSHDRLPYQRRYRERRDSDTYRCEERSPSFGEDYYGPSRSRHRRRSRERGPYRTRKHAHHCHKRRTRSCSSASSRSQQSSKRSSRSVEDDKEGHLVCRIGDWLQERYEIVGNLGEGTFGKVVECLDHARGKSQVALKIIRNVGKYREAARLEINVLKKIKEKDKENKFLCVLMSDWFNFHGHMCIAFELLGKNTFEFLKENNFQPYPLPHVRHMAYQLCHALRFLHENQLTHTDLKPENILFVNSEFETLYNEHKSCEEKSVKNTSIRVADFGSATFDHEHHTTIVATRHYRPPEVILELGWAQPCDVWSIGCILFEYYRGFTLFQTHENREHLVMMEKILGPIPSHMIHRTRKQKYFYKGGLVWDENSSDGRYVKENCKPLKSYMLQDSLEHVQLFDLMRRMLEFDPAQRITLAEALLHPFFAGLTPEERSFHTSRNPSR
Chain of Cyclin-dependent kinase 6 (Homo sapiens) (Q00534 whole entry): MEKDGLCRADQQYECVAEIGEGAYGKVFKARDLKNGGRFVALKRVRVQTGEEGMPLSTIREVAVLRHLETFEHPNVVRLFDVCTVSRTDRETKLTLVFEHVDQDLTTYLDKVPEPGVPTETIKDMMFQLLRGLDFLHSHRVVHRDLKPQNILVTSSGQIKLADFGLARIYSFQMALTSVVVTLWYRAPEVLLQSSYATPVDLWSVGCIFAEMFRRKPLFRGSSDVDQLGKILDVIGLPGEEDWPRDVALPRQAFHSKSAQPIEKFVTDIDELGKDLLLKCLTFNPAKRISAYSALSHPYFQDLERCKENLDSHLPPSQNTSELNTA
Chain of CDK3/Cyclin E (Homo sapiens) (P24864 whole entry, looked up): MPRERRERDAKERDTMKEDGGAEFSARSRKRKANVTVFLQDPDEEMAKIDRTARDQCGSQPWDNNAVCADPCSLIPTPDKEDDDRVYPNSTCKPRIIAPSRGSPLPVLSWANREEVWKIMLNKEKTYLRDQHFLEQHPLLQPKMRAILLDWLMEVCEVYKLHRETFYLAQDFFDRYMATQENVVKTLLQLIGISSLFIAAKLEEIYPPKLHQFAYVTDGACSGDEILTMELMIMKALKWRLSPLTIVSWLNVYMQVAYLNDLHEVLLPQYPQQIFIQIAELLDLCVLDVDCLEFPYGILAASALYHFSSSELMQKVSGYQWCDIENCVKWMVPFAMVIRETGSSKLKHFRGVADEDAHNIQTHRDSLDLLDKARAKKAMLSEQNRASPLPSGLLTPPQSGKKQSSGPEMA
Chain of CDK3/Cyclin E (Homo sapiens) (Q00526 whole entry, looked up): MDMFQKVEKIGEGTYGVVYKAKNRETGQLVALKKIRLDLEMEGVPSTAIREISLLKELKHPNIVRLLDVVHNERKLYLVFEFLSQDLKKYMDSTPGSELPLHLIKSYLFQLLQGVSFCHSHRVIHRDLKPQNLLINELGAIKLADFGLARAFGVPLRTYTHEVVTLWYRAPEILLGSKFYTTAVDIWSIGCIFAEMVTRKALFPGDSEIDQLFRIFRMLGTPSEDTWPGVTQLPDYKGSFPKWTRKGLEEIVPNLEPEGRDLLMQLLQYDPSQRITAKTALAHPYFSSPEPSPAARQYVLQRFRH
Chain of Dual specificity protein kinase CLK2 (Homo sapiens) (P49760 whole entry, looked up): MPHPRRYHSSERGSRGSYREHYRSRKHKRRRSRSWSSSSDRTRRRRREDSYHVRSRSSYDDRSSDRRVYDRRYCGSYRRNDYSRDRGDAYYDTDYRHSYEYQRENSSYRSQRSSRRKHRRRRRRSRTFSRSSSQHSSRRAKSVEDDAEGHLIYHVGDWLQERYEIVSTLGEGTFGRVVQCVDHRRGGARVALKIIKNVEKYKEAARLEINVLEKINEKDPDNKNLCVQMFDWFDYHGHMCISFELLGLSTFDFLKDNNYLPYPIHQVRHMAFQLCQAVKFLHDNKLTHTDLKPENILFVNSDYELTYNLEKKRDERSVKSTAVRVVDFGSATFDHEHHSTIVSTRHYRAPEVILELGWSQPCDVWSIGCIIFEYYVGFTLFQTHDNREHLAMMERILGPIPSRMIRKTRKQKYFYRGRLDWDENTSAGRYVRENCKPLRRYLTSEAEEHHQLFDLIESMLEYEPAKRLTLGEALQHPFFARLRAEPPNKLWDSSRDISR
Chain of Dual specificity tyrosine-phosphorylation-regulated kinase 1B (Homo sapiens) (Q9Y463 whole entry, looked up): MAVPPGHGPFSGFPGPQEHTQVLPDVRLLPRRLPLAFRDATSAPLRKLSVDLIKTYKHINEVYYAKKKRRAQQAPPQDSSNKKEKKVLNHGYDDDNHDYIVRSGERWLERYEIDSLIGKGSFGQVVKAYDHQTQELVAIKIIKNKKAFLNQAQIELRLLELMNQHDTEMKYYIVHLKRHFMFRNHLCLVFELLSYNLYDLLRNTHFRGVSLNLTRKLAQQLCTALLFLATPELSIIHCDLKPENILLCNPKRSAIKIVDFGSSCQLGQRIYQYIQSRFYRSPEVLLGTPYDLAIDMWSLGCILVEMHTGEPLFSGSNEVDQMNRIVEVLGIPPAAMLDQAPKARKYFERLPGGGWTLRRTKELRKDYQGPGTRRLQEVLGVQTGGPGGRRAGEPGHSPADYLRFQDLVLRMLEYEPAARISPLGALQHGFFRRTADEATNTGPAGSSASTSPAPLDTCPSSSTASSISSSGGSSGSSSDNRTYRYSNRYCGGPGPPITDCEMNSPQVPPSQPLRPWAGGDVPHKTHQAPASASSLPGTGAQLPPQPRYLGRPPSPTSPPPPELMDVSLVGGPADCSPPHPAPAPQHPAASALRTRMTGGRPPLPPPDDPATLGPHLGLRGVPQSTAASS
Chain of Cyclin-dependent kinase 4 (Homo sapiens) (P11802 whole entry): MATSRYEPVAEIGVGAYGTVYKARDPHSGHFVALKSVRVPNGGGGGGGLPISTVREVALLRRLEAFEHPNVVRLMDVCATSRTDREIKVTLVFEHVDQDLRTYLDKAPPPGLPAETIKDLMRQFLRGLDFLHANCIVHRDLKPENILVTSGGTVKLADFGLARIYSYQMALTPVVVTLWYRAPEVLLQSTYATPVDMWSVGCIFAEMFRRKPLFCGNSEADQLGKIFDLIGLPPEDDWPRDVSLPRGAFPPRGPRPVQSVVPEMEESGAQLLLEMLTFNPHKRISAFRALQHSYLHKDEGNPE
Chain of Glycogen synthase kinase-3 alpha (Homo sapiens) (P49840 2-483 limits assumed): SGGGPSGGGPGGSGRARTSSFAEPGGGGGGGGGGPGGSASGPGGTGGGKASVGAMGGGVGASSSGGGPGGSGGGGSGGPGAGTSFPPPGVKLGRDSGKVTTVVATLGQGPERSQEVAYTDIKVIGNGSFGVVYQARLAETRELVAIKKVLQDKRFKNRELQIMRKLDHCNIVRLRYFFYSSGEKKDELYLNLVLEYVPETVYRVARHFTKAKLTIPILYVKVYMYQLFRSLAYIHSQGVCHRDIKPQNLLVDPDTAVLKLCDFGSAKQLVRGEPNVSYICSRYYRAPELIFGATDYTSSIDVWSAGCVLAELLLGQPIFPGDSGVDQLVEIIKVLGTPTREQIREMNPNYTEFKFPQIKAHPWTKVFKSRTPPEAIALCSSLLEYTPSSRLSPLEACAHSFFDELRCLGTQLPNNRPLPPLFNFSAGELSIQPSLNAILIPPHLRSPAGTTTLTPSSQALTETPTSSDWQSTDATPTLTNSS
Chain of Cyclin-dependent kinase 5 (Homo sapiens) (Q00535 whole entry, looked up): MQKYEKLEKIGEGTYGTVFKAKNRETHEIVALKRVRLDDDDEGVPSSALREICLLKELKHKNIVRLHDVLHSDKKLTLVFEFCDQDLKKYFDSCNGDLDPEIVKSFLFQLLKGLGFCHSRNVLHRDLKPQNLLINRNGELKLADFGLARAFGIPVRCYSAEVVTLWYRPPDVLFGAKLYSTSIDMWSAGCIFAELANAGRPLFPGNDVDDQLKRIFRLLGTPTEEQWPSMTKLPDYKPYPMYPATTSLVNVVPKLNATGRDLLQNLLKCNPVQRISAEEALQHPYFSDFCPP

| Structure (SMILES) | inhibition [1] | inhibition [2] | inhibition [3] | inhibition [4] | inhibition [5] | inhibition [6] | inhibition [7] | inhibition [8] | inhibition [9] | inhibition [10] | inhibition [11] | inhibition [12] | inhibition [13] | inhibition [14] | inhibition [15] | inhibition [16] | inhibition [17] | inhibition [18] | inhibition [19] | inhibition [20] |
| --- | --- | --- | --- | --- | --- | --- | --- | --- | --- | --- | --- | --- | --- | --- | --- | --- | --- | --- | --- | --- |
| CN1CCN(Cc2ccc(-c3cc4ncnc(Nc5ccc(OCc6cccc(F)c6)c(Cl)c5)c4s3)o2)CC1 | -0.88% and -0.53% | 0.41% and 3.55% | 4.82% and 8.07% | 1.3% and 1.22% | 2.71% and 2.36% | -3.55% and 3.09% | -1.42% and 9.4% | -0.35% and 2.37% | -0.11% and 1.21% | -0.14% and 1.15% | 0.78% and 2.08% | 2.29% and 3.65% | 3.25% and 6.67% | -1.48% and 1.67% | -0.65% and 3.95% | 2.17% and 3.19% | 1.22% and 4.53% | 4.34% and 12.6% | 3.93% and 13.7% | 2.82% and 10.6% |
| Nc1nccc(-c2c(-c3ccc(F)cc3)ncn2C2CCNCC2)n1 | -1.14% and -1.16% | 0.24% and -0.14% | 0.89% and 0.97% | 0.29% and 0.63% | 1.43% and 1.29% | -5.67% and 1.15% | -4.19% and 1.96% | 2.07% and 0.24% | 11.9% and 2.02% | -0.13% and 1.41% | 1.14% and 2.38% | 0.55% and 2.23% | 3.87% and 4.35% | 2.09% and 2.37% | 5.26% and 3.56% | -3.5% and -0.2% | 1.66% and -0.95% | 0.13% and 1.29% | 2.91% and 3.54% | -1.49% and 2.54% |
| COc1cc(Nc2ncc(-c3ccccc3)o2)cc(OC)c1 | 6.13% | 3.96% | 14.9% | -0.03% | 6.57% | 4.07% | 29.8% | 2.97% | 2.12% | 0.59% | 1.09% | 3.59% | 6.1% | -8.51% | 0.86% | 2.09% | 1.69% | 3.75% | 14.6% | 2.47% |
| CCS(=O)(=O)c1ccc(OC)c(Nc2ncc(-c3cccc(F)c3)o2)c1 | -2.15% | 2.69% | 4.19% | 0.21% | 1.39% | 3.05% | 1.82% | 13% | 63.1% | 2.49% | 12.1% | 4.83% | 26% | 0.76% | 12.2% | 5.21% | 13.7% | 2.67% | 5.61% | 2.72% |
| Cc1nnc(-c2cccc(-c3ccc(C(=O)NCC4CC4)cc3)c2)o1 | -0.73% | 1.46% | 2.47% | 0.47% | 1.45% | 2.21% | 4.2% | 1.61% | 1.14% | 2.84% | 2.8% | 3% | 6.39% | 0.21% | 1.06% | 3.15% | 5.04% | 4.33% | 14.8% | 3.05% |
| COc1ccc2ncn(-c3cc(O[C@H](C)c4ccccc4C(F)(F)F)c(C(N)=O)s3)c2c1 | -1.57% | 0.47% | 2.89% | 0.13% | 1.21% | -4.17% | -1.08% | 0.34% | 5.08% | -0.05% | 0.85% | 0.11% | 2.44% | 0.37% | 1.63% | -0.29% | 1.33% | -0.19% | 4.58% | -0.14% |
| CCn1c(-c2nonc2N)nc2cncc(C(=O)NCCNC)c21 | 0.12% | 1.73% | 3.94% | -0.65% | 0.97% | -0.66% | 1.38% | 1.2% | 10.5% | -2.71% | 9.74% | 20.8% | 72.4% | 9.71% | 54.7% | 7.99% | 37.2% | 10.2% | 49.7% | 6.83% |
| NS(=O)(=O)c1cccc(N/C=C2\C(=O)Nc3ccccc32)c1 | 11.3% | 5.5% | 18.1% | 2.87% | 16.5% | 2.67% | 55.6% | 2.13% | 13.7% | 1.92% | 3.43% | 4.67% | 7.61% | 1.69% | 4.25% | 3.56% | 9.5% | 4.32% | 20% | 3.36% |
| CC1=C(C(=O)Nc2ccc3[nH]nc(C)c3c2)C(c2ccc(C(F)(F)F)cc2)CC(=O)N1 (stereo not given) | 1.51% | 4.22% | 7.29% | 2.58% | 6.22% | 7.14% | 10.2% | 1.85% | 9.04% | 2.28% | 14.1% | 2.93% | 7.46% | 1.73% | 4.23% | 2.28% | 3.97% | 6.5% | 10.8% | 6.08% |
| O=C(Nc1n[nH]c2nnc(-c3cccnc3)cc12)C1CC1 | 81.4% | 13.7% | 56.1% | 27.2% | 69.2% | 19.7% | 64.6% | 5.98% | 43.4% | 0.24% | 1.3% | 73.8% | 93.2% | 69.1% | 81% | 20.6% | 75% | 80.5% | 82.4% | 80% |
| COc1cc2c(cc1Nc1nc(Nc3cccc(F)c3C(N)=O)c3cc[nH]c3n1)N(C(=O)CN1CCN(C(C)C)CC1)CC2 | -0.76% | 1.15% | 1.2% | 0.64% | 0.27% | -4.06% | -0.78% | 6.86% | 45.4% | 0.88% | 1.39% | 1.82% | 10.2% | 3.8% | 9.06% | 2.66% | 5.93% | 1.62% | 2.06% | 0.46% |
| CNC(=O)c1ncccc1Nc1nc(Nc2cc3c(cc2OC)CCCN3C(=O)CN(C)C)nc2[nH]ccc12 | 1.69% | 5.18% | 11.4% | 3.84% | 6.35% | 3.87% | 7.17% | 54.3% | 93.1% | 1.98% | 4.34% | 3.21% | 12.5% | 0.36% | 8.48% | 3.42% | 8.03% | 7.2% | 15.6% | 6.12% |
| CS(=O)(=O)CCNCc1ccc(-c2ccc3ncnc(Nc4ccc(OCc5cccc(C(F)(F)F)c5)cc4)c3c2)o1 | 1.01% | 3.72% | 2.89% | 0.15% | 0.08% | 0.44% | 1.5% | 0.99% | 1.97% | 1.09% | 1.18% | 2.76% | 5.29% | -0.58% | 1.03% | 3.45% | 6.22% | 2.81% | 1.39% | 1.65% |
